# Data taken from PubChem BioAssay (NCI).
# The panel holds about 83,000 compounds, 20% with a hit somewhere; the sample as a whole holds those more often.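 Treatment: one concentration, 48 hours, 96-well format. Scoring: percent growth, with anything below 10 considered active.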 A number with no mark means an inactive call. The source made the active and inactive calls.
# Tests used:
# Assay in all cases: NCI-60 one-dose screen, 48 h (100 = growth as untreated, 0 = no growth, -100 = all killed)
# Conditions in all cases: 10 µM unless noted
# HCT-15 colon = system: HCT-15 colon
# HT29 colon = system: HT29 colon
# SNB-75 CNS = system: SNB-75 CNS
# SNB-19 CNS = system: SNB-19 CNS
# PC-3 prostate = system: PC-3 prostate
# SK-MEL-5 melanoma = system: SK-MEL-5 melanoma
# UACC-62 melanoma = system: UACC-62 melanoma
# SK-MEL-28 melanoma = system: SK-MEL-28 melanoma
# SK-MEL-2 melanoma = system: SK-MEL-2 melanoma
# EKVX NSCLC = system: EKVX NSCLC
# SN12C renal = system: SN12C renal
# UO-31 renal = system: UO-31 renal
# TK-10 renal = system: TK-10 renal
# ACHN renal = system: ACHN renal
# CAKI-1 renal = system: CAKI-1 renal
# A498 renal = system: A498 renal
# CCRF-CEM leukemia = system: CCRF-CEM leukemia
# MOLT-4 leukemia = system: MOLT-4 leukemia
# U251 CNS = system: U251 CNS
# LOX IMVI melanoma = system: LOX IMVI melanoma
Structure (SMILES),growth (HCT-15 colon),growth (HT29 colon),growth (SNB-75 CNS),growth (SNB-19 CNS),growth (PC-3 prostate),growth (SK-MEL-5 melanoma),growth (UACC-62 melanoma),growth (SK-MEL-28 melanoma),growth (SK-MEL-2 melanoma),growth (EKVX NSCLC),growth (SN12C renal),growth (UO-31 renal),growth (TK-10 renal),growth (ACHN renal),growth (CAKI-1 renal),growth (A498 renal),growth (CCRF-CEM leukemia),growth (MOLT-4 leukemia),growth (U251 CNS),growth (LOX IMVI melanoma)
Cc1cccc(/C=C/c2ccc(NC(=S)NCCCCN(C)C)cc2)c1,-99.4% (active),-64.2% (active),-84.4% (active),-84% (active),-40.4% (active),-92.3% (active),-88.4% (active),-96.5% (active),-79.6% (active),-90.5% (active),-84.5% (active),-93.2% (active),-89.8% (active),-100% (active),-89.6% (active),-83.7% (active),-36.6% (active),-16.1% (active),,
Cc1ccc(C(C(=O)NC2CCCCC2)N(Cc2ccccc2Cl)C(=O)c2ccc(CN3CCOCC3)o2)o1 (centres undefined),98.3%,95.4%,80.2%,,78.5%,83.4%,66.2%,114%,92.8%,89%,95%,71.1%,101%,104%,72.4%,119%,86.8%,70.3%,103%,87%
COc1c2c(c(Br)c3c1C(CCc1ccccc1)N(C)CC3)OCO2 (centres undefined),24.6%,16.5%,63.8%,,41.3%,25.3%,16.3%,19.2%,68.6%,36.3%,35%,35.9%,70.9%,30.3%,36%,82%,30.1%,25.3%,43.3%,6% (active)
CCOc1ccccc1[C@H]1C(C(=O)c2ccc(Cl)cc2)C2(N[C@@H]1c1ccccc1)C(=O)Nc1ccc(Cl)cc12 (some centres undefined),20.3%,10.7%,30.7%,,9.44% (active),6.43% (active),17.5%,41.2%,-11.2% (active),21.5%,-57.3% (active),16.7%,61.4%,22.4%,,,26.2%,-23.4% (active),36.3%,13.2%
Cc1nn(-c2ccccc2)c2ncn(CC(=O)N/N=C/c3ccccc3O)c(=O)c12,20.8%,28.2%,76.1%,,43.3%,28.9%,34.3%,66.9%,55%,13.3%,47.4%,22.6%,63.4%,21.4%,,,23.9%,9.42% (active),40.2%,10.4%
COc1ccc2[nH]cc(-c3cc4nc(-c5cn(C)c6ncc(Br)cc56)cc(N)n4n3)c2c1,-70.5% (active),-76.1% (active),-56.9% (active),,-39.5% (active),-88.3% (active),-82.5% (active),-92.4% (active),-34.7% (active),-82.7% (active),-83.2% (active),-69.1% (active),-42.5% (active),-97.6% (active),-86.1% (active),-51% (active),-31% (active),-27.5% (active),,-97.9% (active)
CCCCC[C@@H]1C/C=C(\C)[C@@H](O)C(C)(C)C(=O)[C@@H](C)/C=C(\C)[C@@H]2C[C@H](O)C[C@](O)(CC(=O)O1)O2,38.4%,50.4%,32.9%,,21.4%,-17.6% (active),55.8%,76.3%,9.84% (active),21.4%,76.8%,20.4%,55.1%,19.7%,47.1%,30%,28.9%,18.2%,61.2%,50.9%
COc1ccc2c(c1)c(-c1cc(N)n3nc(-c4c[nH]c5ccccc45)cc3n1)cn2C,-69.8% (active),-71.7% (active),-24.8% (active),,1.08% (active),-94.8% (active),-92% (active),-94.6% (active),-65.4% (active),-79.6% (active),-81% (active),-71.1% (active),-92.5% (active),-79.6% (active),-70.2% (active),-57.8% (active),-25.1% (active),-1.51% (active),,-86.1% (active)
Nc1cc(-c2c[nH]c3ccc(F)cc23)nc2cc(-c3c[nH]c4ccccc34)nn12,-61.2% (active),-42.8% (active),66.2%,,10.3%,-4.35% (active),-8.04% (active),-33.9% (active),-16.8% (active),7.95% (active),41.2%,21.7%,17.3%,6.95% (active),1.64% (active),21.8%,-11.6% (active),-9.73% (active),-19.1% (active),-83.9% (active)
